# Reference: article PMC5540273 (PLoS ONE, 2017)
# Key:
# Conditions in all cases: concentration: 1 μM,replicates: in singlicate; n = 1
# [1] = test system: JAK1(JH2domain-pseudokinase)
# [2] = test system: JAK2(JH1domain-catalytic)
# [3] = test system: JAK3(JH1domain-catalytic)
# JNK1 = test system: T1, JNK1
# T1 construct: gene MAPK8
# JNK2 = test system: T2, JNK2
# T2 construct: gene MAPK9
# JNK3 = test system: T3, JNK3
# T3 construct: gene MAPK10
# KIT-autoinhibited = test system: KIT-autoinhibited
# KIT = test system: KIT
# LATS1 = test system: LATS1
# LATS2 = test system: LATS2
# LCK = test system: LCK
# LIMK1 = test system: LIMK1
# LIMK2 = test system: LIMK2
# LKB1 = test system: T4, LKB1
# T4 construct: gene STK11
# LOK = test system: T5, LOK
# T5 construct: gene STK10
# LRRK2 = test system: LRRK2
# LTK = test system: LTK
# LYN = test system: LYN
# LZK = test system: T6, LZK
# T6 construct: gene MAP3K13
# MAK = test system: MAK
# 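Further: KINOMEscan kinase panel screen.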
SMILES,%Inh [1],%Inh [2],%Inh [3],%Inh (JNK1),%Inh (JNK2),%Inh (JNK3),%Inh (KIT-autoinhibited),%Inh (KIT),%Inh (LATS1),%Inh (LATS2),%Inh (LCK),%Inh (LIMK1),%Inh (LIMK2),%Inh (LKB1),%Inh (LOK),%Inh (LRRK2),%Inh (LTK),%Inh (LYN),%Inh (LZK),%Inh (MAK)
CN1CCN(CCCNc2nccc(-c3c(-c4ccc(F)cc4)nn4cc(C(N)=O)ccc34)n2)CC1 [GW622475],0%,0%,0%,92.1%,99.6%,99.6%,2%,66%,0%,7%,51%,0%,9%,0%,0%,2%,39%,0%,0%,50%
O=C(NOCC1CC1)c1cc(Br)c(F)c(F)c1Nc1ccc(I)cc1Cl,39%,0%,0%,12%,0%,0%,0%,13%,14%,0%,0%,0%,0%,7%,2%,0%,0%,9%,9%,37%
OCCn1cc(-c2cnc3nnn(Cc4ccc5ncccc5c4)c3n2)cn1,10%,0%,0%,10%,0%,0%,0%,0%,0%,24%,0%,0%,0%,3%,18%,0%,8%,0%,0%,0%
CCOC(=O)N1CCC(n2cnc(-c3ccc(F)cc3)c2-c2ccnc(N)n2)CC1 [SB-219952],42%,32%,0%,77%,96.8%,98.4%,8%,40%,0%,0%,0%,8%,13%,15%,100%,0%,17%,9%,15%,0%
O=C(Nc1ccccc1)c1cccc(Oc2ccc3nccn3n2)c1,10%,10%,6%,8%,1%,6%,8%,98.4%,0%,91.6%,13%,12%,23%,0%,7%,0%,20%,4%,0%,32%
